Reference: PubChem BioAssay AID576 (NMMLSC, 2007)
In all, about 24,000 compounds went through this assay and about 150 (0.62%) were called active.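 Rule for the calls: active = fluorescence ratio above 2.44, which is 1 plus 3 SD of all ratios; inconclusive = signal too bright to measure linearly, ratio around 10 or more; inactive = fluorescence ratio below 2.44.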 The sample as a whole holds a higher share of actives than the screen did.

Assay: intrinsic compound fluorescence with Jurkat cells – cell-based, flow cytometry, artefact control for VLA-4 allosteric ligand project, primary screen (AID 576);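 note: green fluorescence of cells measured with 488 nm excitation and 530 nm emission; tested at 10 µM compound in the well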
Conditions: compound autofluorescence, stronger effect = higher value, 1 = vehicle-only cell background

Fluorescence ratio, inactive:
Cc1ccc(-c2cc(C(F)(F)F)n3nc(C(=O)N4CCCC4)cc3n2)cc1 1.02
O=C(Cn1nc(Cc2cccnc2)c2ccccc2c1=O)NCC1CCCO1 (stereo not drawn) 1.02
COC(=O)C1=C(C)Nc2ncnn2C1c1ccco1 (stereo not drawn) 1.02
CCc1c(C)c2c(C)[nH]nc2oc1=O 1.2
CCOC(=O)C1CCN(C(=O)C2CCN(S(=O)(=O)CC)CC2)CC1 1.02
CCOC(=O)C1CCCN(C(=O)c2sc3nc(C)nc(N4CCOCC4)c3c2C)C1 (stereo not drawn) 1.03
COCCNC(=O)CN1C(=O)CSc2ncccc21 1.05
CCCOc1ccc(C2c3c(oc4cc(C)c(C)cc4c3=O)C(=O)N2CCCN2CCOCC2)cc1 (stereo not drawn) 0.94
Cn1cccc1C1(C(F)(F)F)NCCNC1=O (stereo not drawn) 1.07
CCOc1ccc(-n2c(SC(C)C(=O)OC)nc3c(c2=O)SCC3)cc1 (stereo not drawn) 1.09
CCC(=O)N1CCc2cc(S(=O)(=O)NC(C(=O)N3CCc4ccccc4C3)C(C)C)ccc21 (stereo not drawn) 0.97
COc1cccc(Nc2nnc(SCC(=O)N3CC(C)OC(C)C3)s2)c1 (stereo not drawn) 1.02
Cc1ccc(C)c(N2CCN(C(=O)CCc3nc4ccccc4[nH]3)CC2)c1 1.04
O=C(NCc1ccc2c(c1)OCO2)c1cc2c(s1)CS(=O)(=O)C2 1.08
CCCCN(C)Cc1c(C)[nH]c2ccc(Cl)cc2c1=O 1.01
CCOC(=O)Cn1c(=O)oc2cc(S(=O)(=O)NCC3CCCO3)ccc21 (stereo not drawn) 1.88
Cc1ccc(C)c(NS(=O)(=O)c2cc(Br)cnc2N)c1 1.02
COc1ccc(CCNS(=O)(=O)c2ccc(C(=O)NCc3ccco3)cc2)cc1OC 1.03
CCCCC(=O)N(c1ccc(OC)cc1)C1C=CS(=O)(=O)C1 (stereo not drawn) 1.03
Cc1ccc(-c2ccc(=O)n(CC(=O)NCCCN3CCCCC3)n2)cc1 1.06
CCC(C)n1[nH]c(=O)c2c(C)cc(C)nc21 (stereo not drawn) 1.05
COc1ccc(CCN(Cc2cc3cccc(C)c3[nH]c2=O)C(=O)N2CCCC2)cc1OC 1.08
CC1=C(C)CC2C(=O)N(c3cccc4ccccc34)C(=O)C2C1 (stereo not drawn) 1.06
O=C(c1cnn2ccccc12)N1CCc2ccccc21 0.92
Cn1c(=O)[nH]c(=O)c2c1nc(CN(Cc1ccccc1)Cc1ccccc1)n2CCN1CCOCC1 1.16
CC(=O)c1c(C)[nH]c(C(=O)NCCCN2CCCC2)c1C 0.97
O=C(Nn1cc(C(=O)N2CCN(c3ccccc3F)CC2)c2ccccc2c1=O)c1cnccn1 1.02
CCOC(=O)c1c(NC(=O)c2cccs2)sc(C)c1C 1.07
